Results filed as inconclusive are left out. The source made the active and inactive calls. Calls follow the shape of the dose curve; as a rule, active = well fitted inhibition curve with a large enough effect; inconclusive = small, poorly fitted or top-dose-only effect; inactive = flat fitted curve, though single readings scatter.
% is scaled to controls: 0 for no effect and ±100 for the full control effect; potency is read from the fitted curve at half-maximal effect.

The target in this experiment is Phospholipid hydroperoxide glutathione peroxidase GPX4 (Homo sapiens) (UniProt P36969). The experiment can be described thus: Primary qHTS Assay for Inhibitors of Recombinant Selenoprotein Glutathione Peroxidase 4 (GPX4) (AID 1845192). Also: nearly all actives have a fitted effect of over 65% in size. The settings on record: recombinant GPX4, GR-coupled NADPH fluorescence, 15 min; series mostly up to 50 µM; activity change, negative = inhibition: at the top concentration. A digest of the protocol: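 Steps: GPX4 plus compound, 30 min RT; add GR/GSH/NADPH master mix; start with cumene hydroperoxide; read 340/450 nm fluorescence at 0 and 15 min. Finals were 200 nM GPX4, 1 mM GSH, 0.5 mM CHP, 0.5 mM NADPH, 100 nM GR.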
Chain of Phospholipid hydroperoxide glutathione peroxidase GPX4 (Homo sapiens) (P36969 whole entry, looked up): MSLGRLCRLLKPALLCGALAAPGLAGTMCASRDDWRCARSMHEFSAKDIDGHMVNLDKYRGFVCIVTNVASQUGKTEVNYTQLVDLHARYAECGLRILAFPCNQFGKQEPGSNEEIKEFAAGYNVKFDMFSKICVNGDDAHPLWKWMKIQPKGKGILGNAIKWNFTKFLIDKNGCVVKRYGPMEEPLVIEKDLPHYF
As for `CC1CCC(C(C)C)C(OC(=O)c2ccccc2O)C1` (stereo unspecified), the “activity change, negative = inhibition” value was 3.72% (inactive).
Consider `CCc1cc2c(cc1CC)CC(NC[C@H](O)c1ccc(O)c3[nH]c(=O)ccc13)C2`, for which the Potency is 10 µM (active).
With `CCCCCCCCCCCCCCCC(=O)OCC(O)C1OC(=O)C(O)=C1O` (stereo unspecified), the Potency was 7.08 µM (active).
Take `N[C@@H](C(=O)N[C@@H]1C(=O)N2C(C(=O)O)=C(Cl)CC[C@H]12)c1ccccc1`: the “activity change, negative = inhibition” value was -10.2% (inactive).
For `NS(=O)(=O)c1ccc(-n2nc(C(F)(F)F)cc2-c2ccc(F)cc2)cc1`, the “activity change, negative = inhibition” value was 3.52% (inactive).
`CC(=O)OCC1=C(C(=O)O)N2C(=O)[C@@H](NC(=O)CC#N)[C@H]2SC1`: the outcome was inactive.
In the case of `C=CCN1CC[C@]23c4c5ccc(O)c4O[C@H]2[C@@H](OCCOCCOCCOCCOCCOCCOCCOC)CC[C@@]3(O)[C@H]1C5`, the outcome was inactive.
Turning to `N=C(N)c1ccc(OCCCOc2ccc(C(=N)N)cc2Br)c(Br)c1`, the outcome was inactive.
For `CCC(=O)O[C@]1(C(=O)COC(C)=O)CC[C@H]2[C@@H]3CCC4=CC(=O)CC[C@]4(C)[C@H]3[C@@H](O)C[C@@]21C`, the “activity change, negative = inhibition” value was -5.03% (inactive).
For the molecule `Cc1cc2nc3c(=O)[nH]c(=O)nc-3n(C[C@@H](O)[C@@H](O)[C@@H](O)COP(=O)(O)O)c2cc1C`, the Potency was 2.55 µM (active).
On to `O=C(O[C@H]1C[N+]2(CCCOc3ccccc3)CCC1CC2)C(O)(c1cccs1)c1cccs1`, for which the outcome was inactive.
`NCCCC(N)C(=O)O` (stereo unspecified): the “activity change, negative = inhibition” value was -8.21% [at 27.8 µM] (inactive).
On to `CCN1/C(=C/C=C/C=C/c2sc3ccccc3[n+]2CC)Sc2ccccc21`, for which the Potency is 7.94 µM (active).
As to `Nc1nc(Cl)nc2c1ncn2C1CC(O)C(CO)O1` (stereo unspecified), the “activity change, negative = inhibition” value was -11.9% (inactive).
Still for that read-out and setting: to `O=NCc1ccc([N+](=O)[O-])o1` belongs -23.9% (inactive).
With `CC1=CC(O)CC(C)(C)C1/C=C/C(C)=C/C=C/C(C)=C/C=C/C=C(C)/C=C/C=C(C)/C=C/C1=C(C)CC(O)CC1(C)C` (stereo unspecified), the Potency was 12.6 µM (active).

These data come from PubChem BioAssay (NCATS).
